According to PubChem BioAssay AID2685 (National Center for Advancing Translational Sciences (NCATS), 2010):
Values joined by “and” are separate entries in the source; they are usually repeats but may differ in a detail not shown here. Equal values may be shown once. Hit rate of the full screen: of about 320,000 compounds, about 2,100 (0.66%) were called active. Inconclusive results (about 53%) are left out. The call rests on the fitted dose curve; in most records, active means well fitted inhibition curve with a large enough effect in the signal ratio, with a control signal flat (not every such curve was filed as active); inconclusive means small, poorly fitted or top-dose-only effect, or effect the other way, or a change in a side signal; inactive means flat fitted curve, though single readings scatter; the % refers to the signal ratio. Shown is part of a subset that was picked to be rich in actives.

Test: qHTS Assay for Lipid Storage Modulators in Drosophila S3 Cells;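 on cell number change: cells counted by Cell Tracker Red CMTPX staining in the red channel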
Details: BODIPY lipid droplet fluorescence, 18-24 h, cells fed with added oleic acid; cell number change: measured here: cell count max response; series mostly up to 46.1 µM
Outline: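 Drosophila S3 cells got compounds at several concentrations plus oleic acid (400 uM solution). Laser-scanning cytometry with 488 nm excitation read lipid droplets at 500-530 nm and cells at 575-640 nm. Percent activity was relative to 20 uM Triacsin C.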
Potency means the concentration at half of the fitted maximal effect.

SMILES | Potency | cell number change
Cc1ccc(-c2nc(CS(=O)CC(=O)NCCCc3ccccc3)c(C)o2)cc1 (configuration not stated) | inactive | 13.7%
CC(=O)Nc1ccc(NC(=O)C(C)OC(=O)CCc2nc3ccccc3s2)cc1 (configuration not stated) | inactive | 4.88%
CCC(C(=O)N(C(C)C)C(C)C)c1ccccc1 (configuration not stated) | inactive | 4.75%
CCCCCCCCCCOC(=O)C[N+](C)(C)C/C=C(/C)Cl | 2.06 µM (active) | -24.8%
Cc1ccc2ncnc(Nc3cccc(C(=O)O)c3)c2c1 | inactive | -1.09%
O=C(/C=C/c1cccs1)Nc1nc(-c2ccccc2)cs1 | inactive | –
CCOC(=O)c1sc(NC(=O)OC)c(C(=O)OC)c1C | inactive | 11.2%
O=C(O)CCC(=O)Nc1ccc(OCC2CCCO2)cc1 (configuration not stated) | inactive | 20.5%
COc1ccc(CCN(C)C(=O)c2cc(-c3ccccc3)nc3ccccc23)cc1OC | inactive | -2.7%
COc1ccc(CCC(=O)OCC(=O)Nc2ccccc2)cc1 | inactive | 3.15%
CC(C)(C)c1cc(CN2CCC(O)CC2)cc(C(C)(C)C)c1O | inactive | 12.8%
CN1CCN(C(=O)c2ccc(COc3cc(Cl)ccc3Cl)o2)CC1 | inactive | 0.87%
CCOC(=O)CN(C(=O)CSc1nnc(CNc2ccc(C)cc2C)n1CC)c1ccccc1 | inactive | -14.6%
CS(=O)(=O)Cc1ccc(C(=O)N(CCc2ccccc2)Cc2ccccc2)cc1 | inactive | -0.348%
COC(=O)C1=C(C)N(Cc2ccccc2)C(=NCc2cccc(Cl)c2)N[C@H]1c1ccccc1 | inactive | -18.9% and 6.44%
O=C(N/N=C/c1ccc(-c2cccc(C(F)(F)F)c2)o1)c1cccc(F)c1 | inactive | –
CC(C)C(=O)N1CCN(c2ccccc2NC(=O)c2ccc([N+](=O)[O-])o2)CC1 | inactive | -10.5%
Cc1cc(Cl)c2oc(C(=O)N(C)CCc3cnn(C)c3)c(C)c2c1 | inactive | -0.298%
Cn1c2ccccc2c(=O)c2ccc(-c3ccc4c(c3)OCO4)cc21 | inactive | -21%
CCOC(=O)c1csc(NC(=O)C(C)(C)C)n1 | inactive | -3.51%
CCN(C(=O)CCNC(=O)Cn1cnc2ccccc2c1=O)c1ccccc1F | inactive | -0.794%
Cc1cccc(C(CC(=O)N2CCCCC2)c2ccccc2)c1O (configuration not stated) | inactive | -18.8%
Cc1cc(=O)oc(C)c1C(=O)N1CCN(c2ccc(F)cc2)CC1 | 23.1 µM (active) | -3.9%
Cc1ccc2c(c1)/C(=C/c1ccc(F)cc1)C(=O)N2 | inactive | 18%

SMILES | Potency | cell number change
CC12CN3CC(C)(CN(C1)C3c1ccc(F)cc1)C2 (configuration not stated) | 0.731 µM (active) | -6.72%
Nc1ccc2c(c1)C/C(=C/c1ccco1)C2=O | inactive | –
O=C(Nc1cccc(C(F)(F)F)c1)c1cccnc1N1CCN(CCO)CC1 | inactive | –
O=C(COC(=O)c1ccc(Cl)cc1[N+](=O)[O-])NC(=O)c1ccccc1 | inactive | -11.4%
CCCCN(C(=O)CCC(=O)OCC(=O)NCc1ccccc1)c1c(N)n(CCC)c(=O)[nH]c1=O | inactive | -13.8%
Cc1cc(C)cc(NC(=O)COc2coc(CN3CCc4ccccc4C3)cc2=O)c1 | inactive | -22.1%
Cc1ccccc1OCc1ccc(C(=O)N2CC(C)OC(C)C2)o1 (configuration not stated) | 32.6 µM (active) | 14.8%
Cn1cc(CN2CCCC(CNC(=O)c3ccc4c(c3)OCO4)C2)c2ccccc21 (configuration not stated) | inactive | -1.43%
O=C(CCCCCNC(=O)c1ccccc1)N/N=C/c1ccco1 | inactive | –
COc1ccccc1NC(=O)N1CCCC1C(=O)NCc1ccccc1 (configuration not stated) | inactive | -7.89%
COc1ccc(/C=C2\SC(=S)N(CCC(=O)Nc3cccc(O)c3)C2=O)cc1OC | inactive | -7.94%
NC(=O)C1(N2CCCCC2)CCN(C(=O)CSc2nc3ccccc3s2)CC1 | inactive | -22.8%
Cc1ccc(N=c2sc(C)c(C)n2C)cc1 | inactive | -18.9%
O=C1NCCN(Cc2ccc(Cl)c(F)c2)C1CC(=O)N1CCCCO1 (configuration not stated) | inactive | 5.73%
O=C(Nc1nc(-c2cccs2)cs1)C1=COCCO1 | inactive | -0.427%
O=[N+]([O-])c1cc(C(F)(F)F)ccc1N1CCC(O)CC1 | inactive | 9.29%
O=S(=O)(c1cccs1)N1CCC(Cc2ccccc2)CC1 | inactive | -12%
Cc1cccc(C)c1NC(=O)Cn1c(=O)n(CCCC(=O)NC2CCN(Cc3ccccc3)CC2)c(=O)c2ccccc21 | 4.11 µM (active) | -10.3%
CC(C)c1nnc(NC(=O)COc2ccccc2[N+](=O)[O-])s1 | inactive | 0.142%
CCOC(=O)C(C)(C)NS(=O)(=O)c1ccc(Cl)c([N+](=O)[O-])c1 | 20.6 µM (active) | -25%
COC(=O)c1ccccc1N1CCS(=O)(=O)CC1 | 16.4 µM (active) | -18.8%
COc1ccc(NC(=O)N2CCN(c3nc4ccccc4n3C(C)C)CC2)cc1 | 14.6 µM (active) | -28.6%
O=C(O)C1CC(=O)N(C2CCCCC2)C1c1ccccc1 (configuration not stated) | inactive | -5.69%
O=C(Nc1ccncc1)C1CCN(S(=O)(=O)c2ccc(Cl)c(C(F)(F)F)c2)CC1 | 10.3 µM (active) | 2.68%

SMILES | Potency | cell number change
COCCNC(=O)C(C)Oc1ccccc1 (configuration not stated) | inactive | 20.2%
Cc1ccc(CCNC(=O)C2CCCN(S(=O)(=O)N3CC(C)CC(C)C3)C2)cc1 (configuration not stated) | inactive | -24.2%
Cc1cnc(C(=O)OCC(=O)NCCCc2ccccc2)cn1 | 5.17 µM (active) | -37.4%
O=C(NNC(=S)NC1CC2C=CC1C2)c1cccnc1 (configuration not stated) | inactive | 2.14%
COc1cc(C2CC(=O)Oc3c(C(CCN4CCN(c5ccccc5)CC4)c4ccc(N(C)C)cc4)c(OC)cc(OC)c32)cc(OC)c1OC (configuration not stated) | inactive | -0.692%
CCc1ccc(C(=O)Nc2ccc3c(c2)n(C)c(=O)n3C)cc1 | inactive | -19.7%
COc1ccc2[nH]c(=O)c(CN(C(=O)C3CCCO3)c3ccc(C)cc3)cc2c1 (configuration not stated) | inactive | -16.8%
Fc1ccccc1CNc1ccc(Cl)cc1 | inactive | -4.41%
O=C(Nc1ccc(OCC(=O)N2CCOCC2)cc1)c1cncc(Br)c1 | inactive | 9.01%
Cc1nc2c(sc(=S)n2Cc2ccco2)c(=O)n1CC(=O)Nc1ccc(F)cc1 | 16.4 µM (active) | 20.2%
O=C(COC(=O)CSc1cc(Cl)ccc1Cl)Nc1ncc(C(F)(F)F)cc1Cl | inactive | 1.5%
O=C(C1=C(O)C(=O)N(CC2CCCO2)C1c1ccc(Cl)cc1)c1ccco1 (configuration not stated) | inactive | 18.3%
COc1cc(OC)cc(C(=O)NC(C)CNc2ccc(Cl)cc2[N+](=O)[O-])c1 (configuration not stated) | 16.4 µM (active) | -19.1%
Cc1cc(C)nc(N2CCCC(C(=O)NC3CC3)C2)n1 (configuration not stated) | inactive | 0.42%
C=C(C)C(=O)N1CC2(CC(c3cccc(NC(=O)CC(c4ccccc4)c4ccccc4)c3)=NO2)C[C@H]1C(N)=O (some centres not stated) | inactive | -5.55%
Cc1cc(NC(=O)c2cccs2)ncc1NC(=O)c1cccc(F)c1 | inactive | 0.447%
O=C(NC(NC(=S)Nc1ccc(Cl)cc1Cl)C(Cl)(Cl)Cl)c1cccc([N+](=O)[O-])c1 (configuration not stated) | inactive | 12.3%
O=C(Nc1ccc(S(=O)(=O)Nc2ncccn2)cc1)C1=COCCO1 | inactive | 6.63%
CCCS(=O)(=O)Nc1cccc(-c2cn3c(n2)SCC3)c1 | inactive | -21.2%
CCN(CC(=O)NCc1ccc(F)cc1)C(=O)c1cccnc1SC | inactive | 23.4%
CCC(C(=O)NCc1ccco1)N(C(=O)CNS(=O)(=O)c1ccccc1)c1ccc(F)cc1 (configuration not stated) | inactive | -3.04%
C=CCC(NCc1ccco1)c1ccc(OC)c(OC)c1 (configuration not stated) | 23.1 µM (active) | –
NC(=O)c1nsc(C(=O)N(CC(=O)NC2CCCCC2)Cc2ccc(F)cc2)c1N | inactive | –
Cc1ccc(OCCC(=O)OCC(=O)Nc2ccc(Cl)cn2)cc1 | inactive | -15.3%

SMILES | Potency | cell number change
CC1CC(C)CN(C(=O)COC(=O)c2c[nH]c3ccccc23)C1 (configuration not stated) | 0.92 µM (active) | -17%
COc1ccccc1CNC(=O)C1CCCN(S(=O)(=O)c2cnc[nH]2)C1 (configuration not stated) | inactive | 23%
CCCC(C)c1nnc(NC(=O)C2CCCO2)s1 (configuration not stated) | inactive | –
COc1ccc(/C=N/NC(=O)c2cccnc2)cc1CN1CCN(c2ccc(F)cc2)CC1 | inactive | 3.44%
Cc1cc(C)cc(-n2c(N)c(C(=O)Nc3c(C)n(C)n(-c4ccccc4)c3=O)c3nc4ccccc4nc32)c1 | inactive | 0.326%
COc1ccc(Nc2ncc(C#N)c(N)n2)c(OC)c1 | inactive | 3.36%
COc1ccc(CNc2oc(-c3cccc4ccccc34)nc2C#N)cc1 | inactive | -5.87%
CCOc1ccc2nc(SCC(=O)Nc3ccc4c(c3)OCCO4)[nH]c2c1 | inactive | -1.86%
Cc1cc(C)nc(NC(=O)/C=C/c2cccs2)c1 | inactive | -8.29%
CCOC(=O)CSc1nc2c(c(=O)n1-c1ccc(OC)cc1)SCC2 | inactive | –
CC(C)NS(=O)(=O)c1ccc(CCC(=O)NCc2ccccn2)cc1 | inactive | 6.74%
O=C(NCCN1C(=O)S/C(=C\c2cccc(Cl)c2Cl)C1=O)C1=COCCO1 | 11.6 µM (active) | -26.2%
Nc1[nH]ncc1C(=O)Nc1cccc(C(F)(F)F)c1 | inactive | -8.81%
Cc1c(C)c2ccc(OCC(=O)Nc3ccccn3)c(C)c2oc1=O | inactive | 15.9%
O=C(NCCCCO)c1ccc2c3c(cccc13)CC2 | inactive | -6.57%
O=P(c1ccccc1)(c1ccccc1)C(O)c1ccncc1 (configuration not stated) | inactive | 15.4%
CCn1nc(NS(=O)(=O)c2ccc(NC(C)=O)cc2)c2cc3ccccc3nc21 | inactive | -12.4%
COC(=O)C1=C(C)N(Cc2ccccc2)C(=NCc2cccc(Cl)c2)N[C@H]1c1cccc(F)c1 | 20.6 µM (active) | -27.7%
Cc1cc(C(=O)Nc2ccc3c(c2)OCCO3)ccc1[N+](=O)[O-] | inactive | 0.293%
Cc1cc(C)cc(NC(=O)CSc2nc3ccccc3nc2N2CCCCC2)c1 | inactive | 10.1%
Cc1ccccc1C(=O)NC1CCN(C(=O)Nc2ccc(F)cc2)CC1 | inactive | 8.56%
